# Assay results reported in PubChem BioAssay (NCI).
# The panel holds about 83,000 compounds, 20% with a hit somewhere; the sample as a whole holds those more often.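 Step 1: grow cells in 96-well plates. Step 2: add test compound at a single concentration. Step 3: incubate 48 h. Step 4: record percent growth.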 The source made the active and inactive calls. How the source made its calls: active means growth percent below 10; inactive means the rest.
# Key:
# Assay in all cases: NCI-60 one-dose screen, 48 h (100 = growth as untreated, 0 = no growth, -100 = all killed)
# Conditions in all cases: 10 µM unless noted
# SR leukemia = test system: SR leukemia
# RPMI-8226 leukemia = test system: RPMI-8226 leukemia
# OVCAR-8 ovarian = test system: OVCAR-8 ovarian
# OVCAR-5 ovarian = test system: OVCAR-5 ovarian
# OVCAR-4 ovarian = test system: OVCAR-4 ovarian
# SK-OV-3 ovarian = test system: SK-OV-3 ovarian
# IGROV1 ovarian = test system: IGROV1 ovarian
# OVCAR-3 ovarian = test system: OVCAR-3 ovarian
# HS 578T breast = test system: HS 578T breast
# NCI/ADR-RES ovarian = test system: NCI/ADR-RES ovarian
# T-47D breast = test system: T-47D breast
# BT-549 breast = test system: BT-549 breast
# MDA-MB-435 melanoma = test system: MDA-MB-435 melanoma
# SW-620 colon = test system: SW-620 colon
# MCF7 breast = test system: MCF7 breast
# HCT-116 colon = test system: HCT-116 colon
# HCC-2998 colon = test system: HCC-2998 colon
# KM12 colon = test system: KM12 colon
SMILES,growth (SR leukemia),growth (RPMI-8226 leukemia),growth (OVCAR-8 ovarian),growth (OVCAR-5 ovarian),growth (OVCAR-4 ovarian),growth (SK-OV-3 ovarian),growth (IGROV1 ovarian),growth (OVCAR-3 ovarian),growth (HS 578T breast),growth (NCI/ADR-RES ovarian),growth (T-47D breast),growth (BT-549 breast),growth (MDA-MB-435 melanoma),growth (SW-620 colon),growth (MCF7 breast),growth (HCT-116 colon),growth (HCC-2998 colon),growth (KM12 colon)
NC1=NCc2nc3ccccc3c(=O)n2C1,93.1% (inactive),79.1% (inactive),102% (inactive),85.8% (inactive),106% (inactive),117% (inactive),101% (inactive),101% (inactive),111% (inactive),96.8% (inactive),113% (inactive),113% (inactive),100% (inactive),103% (inactive),105% (inactive),101% (inactive),88.8% (inactive),100% (inactive)
CN1CCN(C(=O)c2c3c(n4ccccc24)C(=O)c2ncccc2C3=O)CC1,18% (inactive),57.9% (inactive),68% (inactive),99.6% (inactive),72% (inactive),70% (inactive),60% (inactive),7.09% (active),52.5% (inactive),71.5% (inactive),93.3% (inactive),57.3% (inactive),76.1% (inactive),37.6% (inactive),26.9% (inactive),44.1% (inactive),70.9% (inactive),65.4% (inactive)
COc1cccc(-c2nn(-c3ccccc3)cc2-c2ccnc(NCCNC(=O)Nc3cccc(C(F)(F)F)c3)c2)c1,-21.2% (active),32.6% (inactive),19.8% (inactive),58.4% (inactive),46.5% (inactive),44.9% (inactive),55.4% (inactive),39.2% (inactive),-21.3% (active),27.2% (inactive),0.52% (active),26.1% (inactive),29.1% (inactive),39% (inactive),15.3% (inactive),10.5% (inactive),-47% (active),2.54% (active)
N#C/C(=C/C=C/c1cccc(Cl)c1)S(=O)c1ccccc1 (stereo not given),1.43% (active),-13.4% (active),-2.48% (active),-45.1% (active),-52.9% (active),19.6% (inactive),-25.7% (active),-86.1% (active),11.6% (inactive),7.8% (active),-47.2% (active),-69.3% (active),-35.4% (active),-58.9% (active),-52.5% (active),-86.3% (active),-88.7% (active),-47.7% (active)
CNC(=O)NCC1OC(n2cnc3c(NC(=O)Nc4ccccc4)ncnc32)C(O[Si](C)(C)C(C)(C)C)C1CC(=O)N(C)OC (stereo not given),-56% (active),-75.4% (active),20.4% (inactive),44.1% (inactive),19% (inactive),40.7% (inactive),-36.6% (active),7.61% (active),3.64% (active),54.4% (inactive),-34% (active),25.5% (inactive),7.75% (active),23.7% (inactive),3.29% (active),16.8% (inactive),-13.4% (active),17.2% (inactive)
CC1(c2ccccc2)NC(=O)N(NC(=O)CSc2nc(-c3cccs3)nc3ccccc23)C1=O (stereo not given),67% (inactive),72.9% (inactive),82.4% (inactive),76.7% (inactive),106% (inactive),124% (inactive),88.6% (inactive),95.9% (inactive),101% (inactive),87.9% (inactive),95.9% (inactive),110% (inactive),103% (inactive),109% (inactive),106% (inactive),93.6% (inactive),98.4% (inactive),103% (inactive)
COc1cc(-c2n/c(=C\c3c(O)[nH]c4ccc(Cl)cc34)cc3c2=Nc2ccccc2-3)cc(OC)c1OC,0.372% (active),15.5% (inactive),3.95% (active),88.6% (inactive),-41.8% (active),-14.2% (active),-18.3% (active),-57.4% (active),20.9% (inactive),15.1% (inactive),32.7% (inactive),101% (inactive),16.6% (inactive),-29.5% (active),0.83% (active),-73.5% (active),44.6% (inactive),2.53% (active)
Cc1cc(NCc2cc(Nc3ccnc4cc(Cl)ccc34)ccc2F)nc(N2CCOCC2)n1,-13% (active),29.4% (inactive),36.3% (inactive),76.5% (inactive),7.29% (active),0.55% (active),49.7% (inactive),16.1% (inactive),16.5% (inactive),25% (inactive),-54.8% (active),75.3% (inactive),-18.4% (active),32.5% (inactive),6.18% (active),2.23% (active),55.8% (inactive),44% (inactive)
C=C(C)[C@@H]1CC[C@]2(C(=O)NC3CCCCC3)CC[C@]3(C)[C@H](CC[C@@H]4[C@@]5(C)CCC(=O)C(C)(C)[C@@H]5CC[C@]43C)[C@@H]12,115% (inactive),83.1% (inactive),94.6% (inactive),96.5% (inactive),82.1% (inactive),97.1% (inactive),101% (inactive),96.7% (inactive),89.5% (inactive),104% (inactive),83.3% (inactive),92.8% (inactive),93.6% (inactive),93.6% (inactive),85.1% (inactive),76.3% (inactive),107% (inactive),96% (inactive)
CN(C)CC1C(=O)O[C@H]2[C@H]1CC/C(COC(=O)c1cc3ccccc3[nH]1)=C\CC[C@@]1(C)O[C@@H]21 (stereo not given in full),-13.6% (active),-15.7% (active),-45.6% (active),-5.25% (active),-9.35% (active),65.1% (inactive),-41.2% (active),-82.7% (active),-3.98% (active),-30.8% (active),-76.6% (active),-52% (active),-38.2% (active),-19.3% (active),-41.8% (active),-83.3% (active),-82% (active),6.93% (active)
S=C(Cc1ccc2c(c1)CCCC2)N1CCOCC1,94.7% (inactive),112% (inactive),104% (inactive),99.2% (inactive),96.6% (inactive),98.2% (inactive),101% (inactive),107% (inactive),115% (inactive),105% (inactive),80.2% (inactive),101% (inactive),101% (inactive),114% (inactive),94.3% (inactive),87.6% (inactive),98% (inactive),106% (inactive)
CCN1CCN(c2cc(C)nc(NCc3cc(Nc4ccnc5cc(Cl)ccc45)ccc3F)n2)CC1,-18.4% (active),74.4% (inactive),69.6% (inactive),56% (inactive),50.5% (inactive),87.5% (inactive),59.1% (inactive),101% (inactive),71.4% (inactive),82.8% (inactive),-17.7% (active),98.6% (inactive),50.7% (inactive),40.8% (inactive),6.99% (active),11.8% (inactive),28% (inactive),82.7% (inactive)
CCCCCc1nc2c(c3c1CCCC3)CCCC2,31.8% (inactive),0.398% (active),59.8% (inactive),67.2% (inactive),70.7% (inactive),80.7% (inactive),61.7% (inactive),69.8% (inactive),65% (inactive),48.3% (inactive),71.9% (inactive),115% (inactive),99.7% (inactive),89.9% (inactive),66.9% (inactive),48.8% (inactive),87.8% (inactive),88.3% (inactive)
CC(=O)[C@@H]1CC[C@]2(COS(=O)(=O)c3ccc(C)cc3)CC[C@]3(C)[C@H](CC[C@@H]4[C@@]5(C)CCCNC(C)(C)[C@@H]5CC[C@]43C)[C@@H]12,-24.6% (active),46.4% (inactive),84% (inactive),81% (inactive),60.6% (inactive),91.1% (inactive),58.2% (inactive),88.1% (inactive),81.7% (inactive),78.8% (inactive),49.7% (inactive),82.6% (inactive),52.2% (inactive),9.71% (active),58.2% (inactive),32.8% (inactive),26.6% (inactive),52.3% (inactive)
Cc1ccc(-c2c(-c3ccccc3)c(=O)oc3ccc(C)cc23)cc1,71.1% (inactive),87.7% (inactive),93.9% (inactive),113% (inactive),98.5% (inactive),101% (inactive),145% (inactive),117% (inactive),99.6% (inactive),93.2% (inactive),84.3% (inactive),108% (inactive),103% (inactive),99.5% (inactive),116% (inactive),72.8% (inactive),90.5% (inactive),92% (inactive)
